# The supplement of paper PMC4466140
# B1: unnamed (peptide)
# chain: DDEDVPPQLPTRTKS
# B2: unnamed (peptide)
# chain: VQPTAAPATPPRHIS
# B3: unnamed (peptide)
# chain: SSSSSPPPLPTRRDH
# Molecular target: CaNbp2
# Assay: SPOT peptide array binding signal intensity (averaged, normalized) (arbitrary units (background-subtracted, floor 0; scale differs between SH3 domains)); higher = stronger binding of the SH3 domain to the peptide
# Procedure, shortened: (§1)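 E. coli BL21(DE3) was used to express GST-fused SH3 domains from four yeast species, which were then purified on glutathione Sepharose. These were incubated at 10 μg/ml in TBS-based blocking buffer overnight at 4°C on cellulose membranes carrying synthetic 15-mer peptides, in which cysteines were replaced by serines. Binding signal is the replicate average of normalized, background-subtracted spot intensity, in arbitrary units that differ between domains.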
row,Binder,SPOT peptide array binding signal intensity
1,B1,≤ 0
2,B2,≤ 0
3,B3,24.5

# Molecular target: CaRvs167
# Assay: as above
# Procedure, shortened: as §1
row,Binder,SPOT peptide array binding signal intensity
1,B1,1080
2,B2,462
3,B3,1510

# Molecular target: CaRvs167-3
# Assay: as above
# Procedure, shortened: as §1
row,Binder,SPOT peptide array binding signal intensity
1,B1,3.5
2,B2,≤ 0
3,B3,7.25

# Molecular target: CaSho1
# Assay: as above
# Procedure, shortened: as §1
row,Binder,SPOT peptide array binding signal intensity
1,B1,≤ 0
2,B2,≤ 0
3,B3,6.5

# Molecular target: CaSla1-D1-D2
# Assay: as above
# Procedure, shortened: as §1
row,Binder,SPOT peptide array binding signal intensity
1,B1,≤ 0
2,B2,≤ 0
3,B3,76

# Molecular target: CaSla1-D3
# Assay: as above
# Procedure, shortened: as §1
row,Binder,SPOT peptide array binding signal intensity
1,B1,≤ 0
2,B2,≤ 0
3,B3,3.25

# Molecular target: ScAbp1
# Assay: as above
# Procedure, shortened: as §1
row,Binder,SPOT peptide array binding signal intensity
1,B1,≤ 0
2,B2,≤ 0
3,B3,≤ 0

# Molecular target: ScBbc1
# Assay: as above
# Procedure, shortened: as §1
row,Binder,SPOT peptide array binding signal intensity
1,B1,0.5
2,B2,1.75
3,B3,4

# Molecular target: ScBem1-D1
# Assay: as above
# Procedure, shortened: as §1
row,Binder,SPOT peptide array binding signal intensity
1,B1,≤ 0
2,B2,≤ 0
3,B3,≤ 0

# Molecular target: ScBzz1-D1
# Assay: as above
# Procedure, shortened: as §1
row,Binder,SPOT peptide array binding signal intensity
1,B1,6
2,B2,≤ 0
3,B3,≤ 0

# Molecular target: ScBzz1-D2
# Assay: as above
# Procedure, shortened: as §1
row,Binder,SPOT peptide array binding signal intensity
1,B1,22
2,B2,≤ 0
3,B3,12

# Molecular target: ScCyk3
# Assay: as above
# Procedure, shortened: as §1
row,Binder,SPOT peptide array binding signal intensity
1,B1,1
2,B2,≤ 0
3,B3,1

# Molecular target: ScFus1
# Assay: as above
# Procedure, shortened: as §1
row,Binder,SPOT peptide array binding signal intensity
1,B1,6
2,B2,≤ 0
3,B3,20

# Molecular target: ScHof1
# Assay: as above
# Procedure, shortened: as §1
row,Binder,SPOT peptide array binding signal intensity
1,B1,16.5
2,B2,0.5
3,B3,9.75

# Molecular target: ScHse1
# Assay: as above
# Procedure, shortened: as §1
row,Binder,SPOT peptide array binding signal intensity
1,B1,23.5
2,B2,≤ 0
3,B3,15

# Molecular target: ScLsb1
# Assay: as above
# Procedure, shortened: as §1
row,Binder,SPOT peptide array binding signal intensity
1,B1,576
2,B2,14.5
3,B3,1340

# Molecular target: ScLsb2
# Assay: as above
# Procedure, shortened: as §1
row,Binder,SPOT peptide array binding signal intensity
1,B1,≤ 0
2,B2,≤ 0
3,B3,349

# Molecular target: ScLsb3
# Assay: as above
# Procedure, shortened: as §1
row,Binder,SPOT peptide array binding signal intensity
1,B1,9300
2,B2,6740
3,B3,5910

# Molecular target: ScLsb4
# Assay: as above
# Procedure, shortened: as §1
row,Binder,SPOT peptide array binding signal intensity
1,B1,3020
2,B2,1970
3,B3,7200

# Molecular target: ScMyo3
# Assay: as above
# Procedure, shortened: as §1
row,Binder,SPOT peptide array binding signal intensity
1,B1,≤ 0
2,B2,≤ 0
3,B3,460

# Molecular target: ScMyo5
# Assay: as above
# Procedure, shortened: as §1
row,Binder,SPOT peptide array binding signal intensity
1,B1,≤ 0
2,B2,≤ 0
3,B3,166

# Molecular target: ScNbp2
# Assay: as above
# Procedure, shortened: as §1
row,Binder,SPOT peptide array binding signal intensity
1,B1,≤ 0
2,B2,≤ 0
3,B3,≤ 0

# Molecular target: ScPex13
# Assay: as above
# Procedure, shortened: as §1
row,Binder,SPOT peptide array binding signal intensity
1,B1,1570
2,B2,4
3,B3,1560

# Molecular target: ScRvs167
# Assay: as above
# Procedure, shortened: as §1
row,Binder,SPOT peptide array binding signal intensity
1,B1,1980
2,B2,1040
3,B3,2180

# Molecular target: ScSho1
# Assay: as above
# Procedure, shortened: as §1
row,Binder,SPOT peptide array binding signal intensity
1,B1,6
2,B2,4.75
3,B3,26.5

# Molecular target: ScSla1-D1-D2
# Assay: as above
# Procedure, shortened: as §1
row,Binder,SPOT peptide array binding signal intensity
1,B1,1
2,B2,≤ 0
3,B3,51

# Molecular target: ScSla1-D3
# Assay: as above
# Procedure, shortened: as §1
row,Binder,SPOT peptide array binding signal intensity
1,B1,0.5
2,B2,≤ 0
3,B3,10

# Molecular target: SpAbp1-D1
# Assay: as above
# Procedure, shortened: as §1
row,Binder,SPOT peptide array binding signal intensity
1,B1,≤ 0
2,B2,≤ 0
3,B3,22.5

# Molecular target: SpBbc1
# Assay: as above
# Procedure, shortened: as §1
row,Binder,SPOT peptide array binding signal intensity
1,B1,3.75
2,B2,≤ 0
3,B3,13

# Molecular target: SpBzz1-D1
# Assay: as above
# Procedure, shortened: as §1
row,Binder,SPOT peptide array binding signal intensity
1,B1,0.5
2,B2,≤ 0
3,B3,406

# Molecular target: SpBzz1-D2
# Assay: as above
# Procedure, shortened: as §1
row,Binder,SPOT peptide array binding signal intensity
1,B1,≤ 0
2,B2,≤ 0
3,B3,9.75

# Molecular target: SpCyk3
# Assay: as above
# Procedure, shortened: as §1
row,Binder,SPOT peptide array binding signal intensity
1,B1,≤ 0
2,B2,≤ 0
3,B3,2

# Molecular target: SpHof1
# Assay: as above
# Procedure, shortened: as §1
row,Binder,SPOT peptide array binding signal intensity
1,B1,16.8
2,B2,0.5
3,B3,8.75

# Molecular target: SpHof1-2
# Assay: as above
# Procedure, shortened: as §1
row,Binder,SPOT peptide array binding signal intensity
1,B1,7
2,B2,0.25
3,B3,54.5

# Molecular target: SpHof1-3
# Assay: as above
# Procedure, shortened: as §1
row,Binder,SPOT peptide array binding signal intensity
1,B1,6
2,B2,15
3,B3,8.75

# Molecular target: SpHse1
# Assay: as above
# Procedure, shortened: as §1
row,Binder,SPOT peptide array binding signal intensity
1,B1,7
2,B2,≤ 0
3,B3,35

# Molecular target: SpLsb1
# Assay: as above
# Procedure, shortened: as §1
row,Binder,SPOT peptide array binding signal intensity
1,B1,27.5
2,B2,2
3,B3,1530

# Molecular target: SpLsb4
# Assay: as above
# Procedure, shortened: as §1
row,Binder,SPOT peptide array binding signal intensity
1,B1,7620
2,B2,4010
3,B3,6770

# Molecular target: SpMyo1
# Assay: as above
# Procedure, shortened: as §1
row,Binder,SPOT peptide array binding signal intensity
1,B1,≤ 0
2,B2,≤ 0
3,B3,308

# Molecular target: SpNbp2
# Assay: as above
# Procedure, shortened: as §1
row,Binder,SPOT peptide array binding signal intensity
1,B1,8
2,B2,≤ 0
3,B3,6

# Molecular target: SpPex13
# Assay: as above
# Procedure, shortened: as §1
row,Binder,SPOT peptide array binding signal intensity
1,B1,≤ 0
2,B2,≤ 0
3,B3,6.5

# Molecular target: SpRvs167
# Assay: as above
# Procedure, shortened: as §1
row,Binder,SPOT peptide array binding signal intensity
1,B1,1800
2,B2,1620
3,B3,2880

# Molecular target: SpSla1-D1-D2
# Assay: as above
# Procedure, shortened: as §1
row,Binder,SPOT peptide array binding signal intensity
1,B1,≤ 0
2,B2,0.5
3,B3,11

# Molecular target: SpSla1-D3
# Assay: as above
# Procedure, shortened: as §1
row,Binder,SPOT peptide array binding signal intensity
1,B1,3
2,B2,≤ 0
3,B3,9.5

# Molecular target: AgAbp1
# Assay: as above
# Procedure, shortened: as §1
row,Binder,SPOT peptide array binding signal intensity
1,B2,≤ 0
2,B3,≤ 0

# Molecular target: AgBbc1
# Assay: as above
# Procedure, shortened: as §1
row,Binder,SPOT peptide array binding signal intensity
1,B2,≤ 0
2,B3,364

# Molecular target: AgBem1-D1
# Assay: as above
# Procedure, shortened: as §1
row,Binder,SPOT peptide array binding signal intensity
1,B2,≤ 0
2,B3,2

# Molecular target: AgBzz1-D1
# Assay: as above
# Procedure, shortened: as §1
row,Binder,SPOT peptide array binding signal intensity
1,B2,≤ 0
2,B3,26

# Molecular target: AgBzz1-D2
# Assay: as above
# Procedure, shortened: as §1
row,Binder,SPOT peptide array binding signal intensity
1,B2,≤ 0
2,B3,19.5

# Molecular target: AgCyk3
# Assay: as above
# Procedure, shortened: as §1
row,Binder,SPOT peptide array binding signal intensity
1,B2,≤ 0
2,B3,1.5

# Molecular target: AgFus1
# Assay: as above
# Procedure, shortened: as §1
row,Binder,SPOT peptide array binding signal intensity
1,B2,≤ 0
2,B3,15.5

# Molecular target: AgHof1
# Assay: as above
# Procedure, shortened: as §1
row,Binder,SPOT peptide array binding signal intensity
1,B2,≤ 0
2,B3,59

# Molecular target: AgHse1
# Assay: as above
# Procedure, shortened: as §1
row,Binder,SPOT peptide array binding signal intensity
1,B2,5.5
2,B3,18.5

# Molecular target: AgLsb1
# Assay: as above
# Procedure, shortened: as §1
row,Binder,SPOT peptide array binding signal intensity
1,B2,8
2,B3,180

# Molecular target: AgLsb4
# Assay: as above
# Procedure, shortened: as §1
row,Binder,SPOT peptide array binding signal intensity
1,B2,964
2,B3,6800

# Molecular target: AgMyo5
# Assay: as above
# Procedure, shortened: as §1
row,Binder,SPOT peptide array binding signal intensity
1,B2,≤ 0
2,B3,586

# Molecular target: AgNbp2
# Assay: as above
# Procedure, shortened: as §1
row,Binder,SPOT peptide array binding signal intensity
1,B2,≤ 0
2,B3,16

# Molecular target: AgRvs167
# Assay: as above
# Procedure, shortened: as §1
row,Binder,SPOT peptide array binding signal intensity
1,B2,43.6
2,B3,627

# Molecular target: AgSho1
# Assay: as above
# Procedure, shortened: as §1
row,Binder,SPOT peptide array binding signal intensity
1,B2,≤ 0
2,B3,19

# Molecular target: AgSla1-D1-D2
# Assay: as above
# Procedure, shortened: as §1
row,Binder,SPOT peptide array binding signal intensity
1,B2,≤ 0
2,B3,≤ 0

# Molecular target: AgSla1-D3
# Assay: as above
# Procedure, shortened: as §1
row,Binder,SPOT peptide array binding signal intensity
1,B2,≤ 0
2,B3,≤ 0

# Molecular target: CaAbp1-D1
# Assay: as above
# Procedure, shortened: as §1
row,Binder,SPOT peptide array binding signal intensity
1,B2,≤ 0
2,B3,7.5

# Molecular target: CaAbp1-D2
# Assay: as above
# Procedure, shortened: as §1
row,Binder,SPOT peptide array binding signal intensity
1,B2,≤ 0
2,B3,≤ 0

# Molecular target: CaBbc1
# Assay: as above
# Procedure, shortened: as §1
row,Binder,SPOT peptide array binding signal intensity
1,B2,78.6
2,B3,378

# Molecular target: CaBem1-D1
# Assay: as above
# Procedure, shortened: as §1
row,Binder,SPOT peptide array binding signal intensity
1,B2,5
2,B3,4

# Molecular target: CaBzz1-D1
# Assay: as above
# Procedure, shortened: as §1
row,Binder,SPOT peptide array binding signal intensity
1,B2,≤ 0
2,B3,139

# Molecular target: CaBzz1-D2
# Assay: as above
# Procedure, shortened: as §1
row,Binder,SPOT peptide array binding signal intensity
1,B2,≤ 0
2,B3,≤ 0

# Molecular target: CaCyk3
# Assay: as above
# Procedure, shortened: as §1
row,Binder,SPOT peptide array binding signal intensity
1,B2,≤ 0
2,B3,2

# Molecular target: CaFus1
# Assay: as above
# Procedure, shortened: as §1
row,Binder,SPOT peptide array binding signal intensity
1,B2,≤ 0
2,B3,26

# Molecular target: CaHof1
# Assay: as above
# Procedure, shortened: as §1
row,Binder,SPOT peptide array binding signal intensity
1,B2,≤ 0
2,B3,24.5

# Molecular target: CaHse1
# Assay: as above
# Procedure, shortened: as §1
row,Binder,SPOT peptide array binding signal intensity
1,B2,5.25
2,B3,114

# Molecular target: CaLsb1
# Assay: as above
# Procedure, shortened: as §1
row,Binder,SPOT peptide array binding signal intensity
1,B2,≤ 0
2,B3,19.5

# Molecular target: CaLsb4
# Assay: as above
# Procedure, shortened: as §1
row,Binder,SPOT peptide array binding signal intensity
1,B2,2000
2,B3,8630

# Molecular target: CaMyo5
# Assay: as above
# Procedure, shortened: as §1
row,Binder,SPOT peptide array binding signal intensity
1,B2,≤ 0
2,B3,6.5
